Source: PubChem BioAssay
Calls of active or inactive are those of the source. Unless noted, how the calls were made is not given here.

Tests used:
[1] = compounds binding Alexa647 anti-His antibody – biochemical, small-molecule microarray, 635 nm fluorescence, artefact control for SMM control protein annotation, primary screen (AID 1128); settings: higher = more signal;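 further: score merges feature fluorescence with signal-to-noise for each printed compound spot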
[2] = test system: Human papillomavirus type 1a E7 protein (residues 1-88); assay: HPV1a E7 small-molecule binders, primary screen, biochemical, small-molecule microarray, residues 1-88, 635 nm (AID 1129); settings: small-molecule microarray binding, fluorescence 635 nm; higher = more signal
[3] = target: Focal adhesion kinase 1 (Homo sapiens) (UniProt Q05397); assay: PTK2 protein binding on printed compound slides – biochemical, small-molecule microarray, 635/667 nm fluorescence, BSA, DTT, primary screen (AID 1130); settings: 635 nm fluorescence, higher = more signal;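 further: composite of spot emission at 667 nm and signal to noise over triplicate slides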
Chain of Focal adhesion kinase 1 (Homo sapiens) (Q05397 whole entry, looked up): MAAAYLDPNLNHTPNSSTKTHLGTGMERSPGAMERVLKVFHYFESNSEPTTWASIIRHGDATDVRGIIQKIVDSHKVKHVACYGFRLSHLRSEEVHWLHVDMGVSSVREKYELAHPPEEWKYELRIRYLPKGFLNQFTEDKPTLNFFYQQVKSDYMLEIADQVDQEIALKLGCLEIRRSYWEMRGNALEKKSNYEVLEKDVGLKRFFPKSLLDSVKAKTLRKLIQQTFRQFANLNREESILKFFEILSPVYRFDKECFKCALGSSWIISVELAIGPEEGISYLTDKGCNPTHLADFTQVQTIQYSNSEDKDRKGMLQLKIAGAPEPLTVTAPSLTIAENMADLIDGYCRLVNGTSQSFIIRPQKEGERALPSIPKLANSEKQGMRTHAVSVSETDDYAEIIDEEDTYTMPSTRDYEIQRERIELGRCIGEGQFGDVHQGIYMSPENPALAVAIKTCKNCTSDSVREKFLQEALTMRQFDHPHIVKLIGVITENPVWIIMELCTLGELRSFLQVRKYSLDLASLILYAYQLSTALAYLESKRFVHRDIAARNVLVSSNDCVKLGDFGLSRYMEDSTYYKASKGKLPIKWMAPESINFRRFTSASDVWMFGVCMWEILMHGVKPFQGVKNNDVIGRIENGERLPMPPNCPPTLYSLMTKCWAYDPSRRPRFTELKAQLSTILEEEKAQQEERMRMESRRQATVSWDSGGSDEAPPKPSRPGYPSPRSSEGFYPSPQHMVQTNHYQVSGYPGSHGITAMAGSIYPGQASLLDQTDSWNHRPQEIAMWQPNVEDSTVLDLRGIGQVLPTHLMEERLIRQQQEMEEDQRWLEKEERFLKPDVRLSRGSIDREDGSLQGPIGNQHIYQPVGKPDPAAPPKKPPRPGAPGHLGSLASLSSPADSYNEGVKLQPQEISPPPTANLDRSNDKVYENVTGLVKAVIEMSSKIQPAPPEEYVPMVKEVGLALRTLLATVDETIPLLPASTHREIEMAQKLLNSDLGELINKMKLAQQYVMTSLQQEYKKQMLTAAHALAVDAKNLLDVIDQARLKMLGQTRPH

[4] = test system: Fibrinogen (Alexa647-labelled); assay: Alexa647-fibrinogen binding to printed small molecules – biochemical, small-molecule microarray, 635/667 nm fluorescence, artefact control for SMM control-protein annotation, profiling panel (AID 1131); settings: fibrinogen-A647 binding fluorescence, higher = more signal;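 further: z-score merges 667 nm fluorescence with per-spot signal-to-noise over triplicate slides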
[5] = target: Follistatin (Homo sapiens) (UniProt P19883); assay: FST protein binding to printed compounds – biochemical, small-molecule microarray, 635/667 nm fluorescence, primary screen (AID 1132); settings: 635 nm fluorescence, higher = more signal
Chain of Follistatin (Homo sapiens) (P19883 whole entry, looked up): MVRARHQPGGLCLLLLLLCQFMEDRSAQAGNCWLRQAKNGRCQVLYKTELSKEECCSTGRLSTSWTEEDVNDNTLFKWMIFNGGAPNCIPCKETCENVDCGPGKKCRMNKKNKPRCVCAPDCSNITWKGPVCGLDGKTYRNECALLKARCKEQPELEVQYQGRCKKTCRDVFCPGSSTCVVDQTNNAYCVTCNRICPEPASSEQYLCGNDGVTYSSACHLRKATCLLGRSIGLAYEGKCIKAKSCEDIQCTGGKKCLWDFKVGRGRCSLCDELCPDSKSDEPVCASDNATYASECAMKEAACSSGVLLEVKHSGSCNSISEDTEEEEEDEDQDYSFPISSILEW

[6] = target: Fibroblast growth factor 2 (Homo sapiens) (UniProt P09038); assay: basic fibroblast growth factor binding to printed compounds – biochemical, small-molecule microarray, 635/667 nm fluorescence, primary screen (AID 1133); settings: FGF2, fluorescence 635/667, higher = more signal
Chain of Fibroblast growth factor 2 (Homo sapiens) (P09038 whole entry, looked up): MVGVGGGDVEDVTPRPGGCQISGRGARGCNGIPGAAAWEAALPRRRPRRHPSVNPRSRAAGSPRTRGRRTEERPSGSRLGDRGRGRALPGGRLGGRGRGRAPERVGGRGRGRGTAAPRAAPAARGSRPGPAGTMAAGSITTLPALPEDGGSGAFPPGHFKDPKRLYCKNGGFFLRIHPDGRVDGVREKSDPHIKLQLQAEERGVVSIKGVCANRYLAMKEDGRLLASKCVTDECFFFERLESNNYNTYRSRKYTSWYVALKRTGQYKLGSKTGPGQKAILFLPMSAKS

[7] = JC-1 mitochondrial potential readout, lung cancer cells – cell-based, A549, JC-1 fluorescence, basal, 24 h, 100 nL, profiling panel (AID 1138); settings: higher = more signal;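 further: A549 lung adenocarcinoma cells under basal conditions with no added stimulus; test concentration not given here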
[8] = test system: Lefty1; assay: Lefty1 protein binding to printed compounds – biochemical, small-molecule microarray, 635/667 nm fluorescence, primary screen (AID 1139); settings: fluorescence 635/667, higher = more signal
[9] = test system: wheat germ agglutinin (Triticum aestivum), Alexa647-labelled; assay: Alexa647-WGA lectin binding to printed small molecules – biochemical, small-molecule microarray, 635/667 nm fluorescence, artefact control for SMM control-protein annotation, profiling panel (AID 1140); settings: WGA-A647 binding, 635 nm fluorescence, higher = more signal;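 further: score merges 667 nm feature emission with signal to noise over triplicate slides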
[10] = target: Luciferin 4-monooxygenase (Photinus pyralis) (UniProt P08659); assay: inhibition of purified Photinus pyralis luciferase – biochemical, luminescence, purified enzyme, 2006 set, primary screen (AID 1141); settings: purified firefly luciferase, SteadyGlo luminescence, 30 min; higher = more signal, called active from +8 up or from −8 down;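 further: cell-free assay with purified firefly luciferase at 100 ng per well in PBS; test concentration not given here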
Chain of Luciferin 4-monooxygenase (Photinus pyralis) (P08659 whole entry, looked up): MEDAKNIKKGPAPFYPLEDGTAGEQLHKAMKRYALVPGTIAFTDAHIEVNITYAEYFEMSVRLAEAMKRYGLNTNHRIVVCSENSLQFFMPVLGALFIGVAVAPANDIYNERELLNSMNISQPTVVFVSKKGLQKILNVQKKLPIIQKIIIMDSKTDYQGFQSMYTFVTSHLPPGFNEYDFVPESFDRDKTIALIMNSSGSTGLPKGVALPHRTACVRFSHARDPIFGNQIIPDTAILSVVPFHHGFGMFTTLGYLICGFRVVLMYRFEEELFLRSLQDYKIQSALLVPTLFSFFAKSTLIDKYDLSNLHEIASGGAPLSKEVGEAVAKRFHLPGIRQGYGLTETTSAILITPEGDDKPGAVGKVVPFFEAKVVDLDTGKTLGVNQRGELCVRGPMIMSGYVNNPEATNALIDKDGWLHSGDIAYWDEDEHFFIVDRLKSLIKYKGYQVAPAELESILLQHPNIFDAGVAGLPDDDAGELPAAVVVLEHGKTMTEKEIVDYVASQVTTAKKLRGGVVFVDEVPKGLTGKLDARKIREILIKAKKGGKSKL

[11] = test system: Wnt5a (protein binding on small-molecule microarray); assay: small molecules binding Wnt5a protein – biophysical, small-molecule microarray, 635/667 nm fluorescence, primary screen (AID 1142); settings: 635 nm fluorescence, higher = more signal;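 further: fluorescence read at 667 nm with signal to noise per printed feature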
[12] = ATP-based viability of Huh7 replicon cells – cell-based, CellTiter-Glo luminescence, basal, 48 h, cytotoxicity control for HCV replication inhibitor project, primary screen (AID 1143); settings: higher = more signal, called active from +8 up or from −8 down;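 further: Huh7 hepatoma cells carrying a hepatitis C replication reporter with no stimulus; test concentration not given here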
[13] = Pseudomonas biofilm growth suppression – PAO1 strain, BacTiter-Glo luminescence, LB-PBS, primary screen (AID 1144); settings: P. aeruginosa PAO1 biofilm, 12 h, higher = more signal
[14] = basal CRE-LacZ reporter activity in PC12 – cell-based, unstimulated, primary screen (AID 1145); settings: no forskolin, luminescence, 4.5 h, higher = more signal, called active from +8 up or from −8 down
[15] = forskolin-driven CRE-LacZ activity in PC12 – cell-based, CRE-LacZ reporter, forskolin-stimulated, primary screen (AID 1146); settings: luminescence, 4.5 h, higher = more signal, called active from +8 up or from −8 down;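 further: PC12 cells with 6xCRE LacZ reporter stimulated by forskolin 10 µM; beta-galactosidase reporter signal reflecting CREB driven transcription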
[16] = target: Streptavidin (Streptomyces avidinii) (UniProt P22629); assay: compounds binding control protein streptavidin – biophysical, small-molecule microarray, 635/667 nm fluorescence, artefact control for SMM compound annotation, primary screen (AID 1147); settings: higher = more signal;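 further: signal reflects streptavidin binding to arrayed compounds as a control protein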
Chain of Streptavidin (Streptomyces avidinii) (P22629 whole entry, looked up): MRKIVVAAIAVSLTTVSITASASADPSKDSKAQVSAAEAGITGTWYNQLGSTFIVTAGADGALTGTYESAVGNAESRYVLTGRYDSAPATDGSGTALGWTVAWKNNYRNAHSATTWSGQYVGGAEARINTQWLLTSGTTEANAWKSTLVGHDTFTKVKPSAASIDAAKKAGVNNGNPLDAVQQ

[17] = probe aInhba binding on compound microarray – biochemical, small-molecule microarray, 635/667 nm fluorescence, primary screen (AID 1148); settings: higher = more signal;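 further: score merges 667nm spot fluorescence with signal-to-noise for antibody binding to printed compounds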
[18] = target: Torsin-1A (Homo sapiens) (UniProt O14656); assay: TOR1A wild-type binding on microarray – cell lysate, small-molecule microarray, lysate, 635/667 nm, primary screen (AID 1149); settings: COS7 hTOR1A-WT lysate, 635 nm fluorescence, higher = more signal
Chain of Torsin-1A (Homo sapiens) (O14656 whole entry, looked up): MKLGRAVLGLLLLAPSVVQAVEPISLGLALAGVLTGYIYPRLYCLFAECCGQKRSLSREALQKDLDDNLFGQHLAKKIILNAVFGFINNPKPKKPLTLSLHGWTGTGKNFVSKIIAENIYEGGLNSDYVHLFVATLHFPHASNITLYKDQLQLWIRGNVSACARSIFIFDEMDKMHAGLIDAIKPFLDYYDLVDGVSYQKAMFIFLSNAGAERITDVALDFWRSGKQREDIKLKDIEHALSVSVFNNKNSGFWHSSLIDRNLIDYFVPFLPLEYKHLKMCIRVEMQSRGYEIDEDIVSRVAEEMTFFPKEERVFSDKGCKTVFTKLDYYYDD

[19] = target: Torsin-1A (Homo sapiens) (UniProt O14656); assay: torsin A mutant lysate binding on microarrays – cell lysate, small-molecule microarray, COS7 lysate, 635/667 nm fluorescence, primary screen (AID 1150); settings: COS7 hTOR1A mutant lysate, 635 nm fluorescence, higher = more signal;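 further: score pools 667 nm emission and signal to noise measuring lysate protein binding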
[20] = test system: Sonic hedgehog protein (Shh); assay: Sonic hedgehog microarray binding compounds – biochemical, small-molecule microarray, 635/667 nm fluorescence, primary screen (AID 1151); settings: 635 nm fluorescence, higher = more signal;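 further: Shh protein binding to compounds spotted on small-molecule microarray slides; score combines spot fluorescence intensity with signal-to-noise across triplicate slides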

SMILES	composite z-score [1]	composite z-score [2]	composite z-score [3]	composite z-score [4]	composite z-score [5]	composite z-score [6]	z-score [7]	composite z-score [8]	composite z-score [9]	z-score [10]	composite z-score [11]	z-score [12]	z-score [13]	z-score [14]	z-score [15]	composite z-score [16]	composite z-score [17]	composite z-score [18]	composite z-score [19]	composite z-score [20]
COC(=O)[C@@]1(Cc2ccc(F)cc2)[C@H]2c3cc(C(=O)N(C)C)n(CCc4ccc(OC)c(Br)c4)c3C[C@H]2CN1C(=O)c1ccccc1	1.18	0.902	0.178	0.626	-0.0313	-0.433	-0.638	-0.337	0.187	-0.499 (inactive)	1.88	-4.65 (inactive)	0.167 (inactive)	17.2 (active)	124 (active)	0.221	0.925	0.005	0.741	-1.09
COCCOC(=O)N1C(=O)[C@@]2(c3cc(C#CC4(O)CCCCCC4)ccc31)[C@H](C(=O)Nc1nc3ccccc3s1)[C@H]1C(=O)O[C@H](c3ccccc3)[C@H](c3ccccc3)N1[C@@H]2c1ccc(O)cc1	1.89	1.24	0.783	0.942	1.28	1.06	-1.14	1.15	0.275	-0.557 (inactive)	0.62	-0.804 (inactive)	-0.374 (inactive)	0.245 (inactive)	7.33 (inactive)	0.857	0.117	0.878	0.753	1.52
[N-]=[N+]=Nc1ccccc1C[C@]1(C(=O)N2CCOCC2)COC(c2ccc(OCCCO)cc2)=N1	0.964	1.24	0.144	1.04	0.39	-0.313	0.9	-0.0478	0.606	-5.96 (inactive)	0.375	-4.38 (inactive)	-0.33 (inactive)	0.344 (inactive)	-0.687 (inactive)	1.42	0.191	0.442	0.507	-1.01
CCCCC(=C=CC[C@H](O)c1ccc(OCCO)cc1)CCO	-0.582	0.0547	0.0832	-1.64	-0.232	-0.674	0.25	0.282	0.717	-0.98 (inactive)	-0.0188	-1.08 (inactive)	0.489 (inactive)	2.57 (inactive)	0.0098 (inactive)	-0.209	-0.0451	0.678	1.58	0.011
CCCC[C@@H](O)C1=C(COc2ccccc2)C[C@H]2C(=O)N(Cc3ccccc3)C(=O)[C@H]2[C@H]1CO	-0.412	-0.0512	-0.0235	0.832	0.269	0.275	0.85	0.634	0.371	-1.25 (inactive)	-0.143	-2.03 (inactive)	0.436 (inactive)	7.39 (inactive)	-0.695 (inactive)	-0.0098	-0.239	-0.152	0.107	0.491
C#CCN(Cc1ccccc1Br)[C@H](/C=C/c1ccccc1)[C@@H](O)Cc1ccccc1	0.244	-0.548	-0.082	-1.24	-1.25	-1.23	0.921	-0.62	-0.351	-0.629 (inactive)	-0.356	-2.2 (inactive)	-0.109 (inactive)	2.49 (inactive)	-0.697 (inactive)	-0.385	-0.179	-0.622	0.543	-0.866
COc1cccc(C)c1NC(=O)O[C@H]1[C@H](OC(=O)Nc2ccccc2-c2ccccc2)[C@H](OC(=O)Nc2ccccc2-c2ccccc2)[C@@H](OC)O[C@@H]1CO	0.528	1.22	0.588	0.974	1.35	0.79	-0.41	0.906	0.79	-0.33 (inactive)	0.63	-3.45 (inactive)	1.14 (inactive)	-0.207 (inactive)	-0.433 (inactive)	1.26	0.0128	0.561	0.455	1.39
C[C@@H]1NC(=O)[C@@H](Cc2ccccc2)NC(=O)[C@@]23C(=O)N[C@@H](Cc4ccccc4)C2[C@H](C)[C@@]2(C)O[C@H]2C3/C=C/C/C=C\CNC1=O (stereo not given in full)	-0.116	-0.514	-0.0535	-0.913	0.41	-0.0086	-0.0637	0.633	-0.889	-1.03 (inactive)	-0.186	0.15 (inactive)	0.111 (inactive)	3.57 (inactive)	0.272 (inactive)	-0.963	-0.187	0.406	0.32	1.45
COc1cc(NN2C(C(O)c3cc(OC)c(OC)c(OC)c3)C=CC3C(=O)N(C)C(=O)C32)cc(OC)c1OC (stereo not given)	0.661	1.07	0.368	0.169	0.67	0.0023	1.38	0.289	0.694	0.229 (inactive)	-0.019	-0.0088 (inactive)	-0.792 (inactive)	0.243 (inactive)	0.445 (inactive)	0.853	-0.0336	0.434	0.459	0.0774
CCC#CCN(Cc1ccccc1Br)[C@H](/C=C/C1CC1)[C@@H](O)Cc1ccccc1	0.251	-0.499	-0.579	-0.805	-0.837	-0.984	-0.368	-0.355	-0.366	0.619 (inactive)	-0.679	-2.43 (inactive)	-1.23 (inactive)	2.67 (inactive)	-0.835 (inactive)	-0.529	-0.154	-0.806	0.0257	-0.643
